High-throughput results (PubChem BioAssay)
DT40 TDP1 CPT – qHTS for Inhibitors of human tyrosyl-DNA phosphodiesterase 1 (TDP1): qHTS in cells in presence of CPT; chicken DT40 Tdp1-/-;hTDP1 cells + 20 nM CPT, ATP luminescence, 48 h; 420,000 tested, 12% active; Potency, µM (highest dose often 46.2 µM), actives largely listed as inhibitors; also: nearly all actives have a fitted effect of over 55% in size
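Chicken DT40 Tdp1-/- cells stably complemented with human TDP1 were seeded at 400 cells/well in medium containing 20 nM camptothecin, exposed to pin-transferred compounds, and grown at 37 °C for at least 48 hr. Viability was read as ATP luminescence.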
ELG1 DNA repair – qHTS screen for small molecules that inhibit ELG1-dependent DNA repair in human embryonic kidney (HEK293T) cells expressing luciferase-tagged ELG1 | HEK293T ELG1-luciferase reporter, luminescence, 16 h; DNA damage induced by 5-fluorouridine | 330,000 tested, 2.3% active | Potency, µM (series often up to 46.1 µM), usual class: inhibitors; also: nearly all actives have a fitted effect of over 55% in size
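HEK293T cells expressing luciferase-tagged ELG1 (2,000/well) received 5-Fluorouridine plus compound or DMSO for 16 hr at 37 °C. Luciferase was read by ONE-Glo luminescence after 30 min at room temperature.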
HT1080 IDH1KD tx – qHTS for induction of synthetic lethality in tumor cells producing 2HG: qHTS for the HT-1080-IDH1KD cell line | HT-1080 IDH1 knockdown viability, ATP luminescence, 48 h | Potency, µM (titrated, usually from 46.1 µM), hits mostly cytotoxic | 360,000 tested, 2% active
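HT-1080-IDH1KD cells (IDH1 knocked down), 750/well in RPMI with 5% FBS, treated with compound 48 h at 37 degrees C. Viability by CellTiter-Glo luminescence, normalised to DMSO and no-cell wells; concentration-response curves classed.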
DT40 TDP1 no CPT – qHTS for Inhibitors of human tyrosyl-DNA phosphodiesterase 1 (TDP1): qHTS in cells in absence of CPT; DT40 Tdp1-/- hTDP1 cells, no CPT, ATP luminescence, 48 h; Potency, µM (highest dose often 46.2 µM), most hits filed as inhibitors; 420,000 tested, 15% active; also: nearly all actives have a fitted effect of over 55% in size
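Camptothecin absent (DMSO only). Human TDP1-complemented DT40 knockout cells, 400 cells/well, 37 °C for minimum 48 hr; ATP measured via CellTiter-Glo, 30 min dark incubation, luminescence.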
HT1080-NT tox – qHTS for induction of synthetic lethality in tumor cells producing 2HG: qHTS for the HT-1080-NT fibrosarcoma cell line | HT-1080-NT fibrosarcoma viability, CellTiter-Glo ATP luminescence, 48 h | 360,000 tested, 1.6% active | AID 686970, 2013 | Potency, µM (series often up to 46.1 µM), usual class: cytotoxic;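 also: NT is the 2HG producing partner of a matched IDH1 knockdown line; nearly all actives have a fitted effect of over 55% in size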
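Fibrosarcoma NT cells, 750 per well in 5% FBS RPMI, were exposed to compound for 48 hours. Viability: CellTiter-Glo luminescence.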
IL-1B inflam inh – qHTS for Inhibitors of Inflammasome Signaling: IL-1-beta AlphaLISA Primary Screen; THP-1 LPS/ATP IL-1B secretion, AlphaLISA, 16 h; active compounds read low; activity change, % at 57.5 µM; 360,000 tested, 4.7% active; in the data active = activity change below about -50%; inconclusive = mostly about -30% to -49%
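Secreted IL-1B measured by AlphaLISA bead assay after 16 h compound exposure of THP-1 cells; compounds (final up to 57.5 uM) added 1 h before LPS (250 ng/mL) and ATP (1.25 mM) stimulation; lower signal means less secretion.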
Numbers stand for hits; – = inactive; ? = inconclusive; · = no result given; [ ] = another dose, or the depositor's remark. Sampled rows, rich in hits. Any-hit rate of the full collection: about 19%. Unless noted, calls follow the shape of the dose curve; as a rule, active = well fitted curve in the direction sought with a large enough effect; inconclusive = small, poorly fitted or top-dose-only effect, or another doubt; inactive = no such curve, though single readings can be large; an effect the other way counts as inactive or inconclusive.

SMILES	DT40 TDP1 CPT	ELG1 DNA repair	HT1080 IDH1KD tx	DT40 TDP1 no CPT	HT1080-NT tox	IL-1B inflam inh
CC(C)c1nn2c(=O)cc(COC(=O)c3ccco3)nc2s1	–	·	·	–	·	·
CCC(c1nnnn1C(C)(C)C)N1CCN(C/C=C/c2ccccc2)CC1 (configuration not stated)	?	·	–	?	–	–
CC(C)(C)c1ccc(S(=O)(=O)N2CCC(Oc3ccc(-n4cnnn4)cc3)CC2)cc1	?	·	·	10µM	·	·
COc1ccc(-c2cc(=O)oc3cc(OCC(=O)NCc4ccccn4)ccc23)cc1	?	?	–	23µM	–	–
COCCn1c(=O)c(-c2cc(F)cc(F)c2)nc2cnc(Nc3cccc(OC)c3)nc21	–	·	·	–	·	·
O=C(Nc1ccccc1N1CCCCC1)C1CCN(C(=O)c2ccc(Cl)cc2)CC1	23µM	–	–	?	–	-72
CC1CCCN(S(=O)(=O)c2ccc(S(=O)(=O)N3CCCC3)cc2)C1 (configuration not stated)	–	–	–	–	–	–
Cc1cccn2cc(-c3c[nH]c4ccccc34)nc12	–	?	–	–	–	–
Cc1noc(C)c1S(=O)(=O)N1CCC(C(=O)N2CCC(C)CC2)CC1	–	–	–	–	–	–
COCCNC(=O)c1ccc2c(c1)C(=O)c1ccccc1-2	–	–	–	–	–	–
CN(Cc1ccccc1)S(=O)(=O)c1ccc2[nH]c3c(c2c1)CCCCC3	?	·	·	16µM	·	·
N#Cc1ccc(OCc2nnc(SCC(=O)c3ccccc3)n2-c2ccccc2)cc1	23.1µM	14.6µM	–	?	–	–
COc1cc(/C=C(\CC(=O)O)c2nc3ccccc3s2)cc(OC)c1O	–	–	–	?	–	–
O=S(=O)(Nc1ccc(OC(F)(F)F)cc1)c1ccc(N2CCCCS2(=O)=O)cc1	20.6µM	·	·	20.6µM	·	·
CC(C)c1ccc(NC(=O)C2CCN(S(=O)(=O)c3cccc4nonc34)CC2)cc1	–	·	·	–	·	·
c1ccc(-c2ccc(-c3csc4ncnc(Sc5nnnn5-c5ccccc5)c34)cc2)cc1	7.1µM	·	·	6.3µM	·	·
COc1ccc(CN2CCC(=O)N([C@H](CO)Cc3ccccc3)CC2)cc1OC	?	–	–	?	–	–
Cc1cc(-c2nc3ncccc3o2)ccc1NC(=O)COc1cc(C)c(Cl)c(C)c1	–	·	·	–	·	·
CC(C)c1cccc(C(C)C)c1NC(=O)CN1C(=O)NC2(CCCC2)C1=O	–	–	–	–	–	–
CCc1ccc2[nH]c(=O)c(CN(CCN(CC)CC)C(=S)NCc3ccco3)cc2c1	?	–	?	?	–	-64
C[C@]12C=CC(=O)C=C1CC[C@@H]1[C@@H]2[C@@H](O)C[C@@]2(C)[C@H]1CC[C@]2(O)C(=O)CO	?	–	–	?	–	-55
COc1ccc(-n2c(C)cc(C(=O)COC(=O)c3ccc(O)cc3O)c2C)cc1	8.2µM	?	?	5.2µM	?	–
COc1ccc(NC(=O)c2ccc(Cl)c(S(=O)(=O)N3CCc4ccccc4C3)c2)cn1	21µM	?	–	23µM	–	–
O=C(c1ccccc1)N1N=C(c2ccccc2)CC1c1ccccc1 (configuration not stated)	–	–	–	?	–	–
O=C(NC1CCCCC1)C1CCCN(S(=O)(=O)c2ccc(F)cc2)C1 (configuration not stated)	–	–	–	?	–	–
COc1c(O)cc2c(=O)oc3c(OC)c(O)cc4c(=O)oc1c2c34	–[9.04 µM]	·	·	–[9.04 µM]	·	·
Cc1ccc(S(=O)(=O)c2cn(Cc3ccccc3Cl)c3ccc(F)cc3c2=O)cc1	18µM	·	·	16µM	·	·
